Source: PubChem BioAssay (NCI)
The panel holds about 79,000 compounds, 15% with a hit somewhere; the sample as a whole holds those more often. Activity calls are given as the source filed them. Rule as the data show it: active = growth inhibition above about 70%; inactive = the rest.

What was measured:
[1] = NCI Yeast Anticancer Drug Screen. Data for the mec2-1 strain (AID 157); settings: S. cerevisiae mec2-1 strain, stronger effect = higher value
Method in brief: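 Strain: mec2-1 (DNA repair/cell cycle alteration). Compound exposure, then growth measured; inhibition expressed relative to vehicle.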

[2] = NCI Yeast Anticancer Drug Screen. Data for the rad14 strain (AID 159);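 also: 0% = growth of vehicle-treated control cultures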; settings: S. cerevisiae rad14 strain growth inhibition, stronger effect = higher value
Method in brief: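 A mutant yeast strain defective in DNA damage repair is treated with compound; inhibition of its growth is scored against untreated, vehicle-exposed cultures.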

[3] = NCI Yeast Anticancer Drug Screen. Data for the sgs1 mgt1 strain (AID 161);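 also: 0% = growth of cultures given vehicle only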; settings: S. cerevisiae sgs1 mgt1 strain, stronger effect = higher value
Method in brief: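 Genetically altered yeast, compound exposure, growth inhibition relative to vehicle.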

[4] = NCI Yeast Anticancer Drug Screen. Data for the CLN2oe strain (AID 163);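 also: 0% = growth of vehicle-only control cultures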; settings: S. cerevisiae CLN2oe strain, stronger effect = higher value
Method in brief: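 Growth of a genetically modified yeast strain is measured after compound exposure and compared with cultures given vehicle alone.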

[5] = NCI Yeast Anticancer Drug Screen. Data for the cln2 rad14 strain (AID 165);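 also: 0% = growth equal to vehicle treated cultures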; settings: S. cerevisiae cln2 rad14 strain, stronger effect = higher value
Method in brief: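 Compounds are applied to the cln2 rad14 yeast strain, and growth is then compared with that of vehicle-treated cultures to give inhibition.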

[6] = NCI Yeast Anticancer Drug Screen. Data for the bub3 strain (AID 167); settings: S. cerevisiae bub3 mutant strain, stronger effect = higher value
Method in brief: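 Steps: expose the mutant yeast strain to compound; grow alongside vehicle-treated cultures; measure growth; express inhibition against the vehicle cultures.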

[7] = NCI Yeast Anticancer Drug Screen. Data for the wt2 strain (AID 169);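 also: 0% = growth of vehicle-treated yeast cultures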; settings: S. cerevisiae wt2 strain growth inhibition, stronger effect = higher value
Method in brief: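 This strain belongs to a panel of yeast strains with defined genetic alterations in DNA damage repair or cell cycle control. Compounds are applied, and growth inhibition is measured against vehicle-treated cultures.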

[8] = NCI Yeast Anticancer Drug Screen. Data for the mlh1 strain (AID 171);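 also: 0% = growth of vehicle-treated control cultures of the same strain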; settings: S. cerevisiae mlh1 strain growth inhibition, stronger effect = higher value
Method in brief: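 Growth of the mutant yeast strain after compound exposure, expressed as inhibition relative to vehicle-only controls.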

[9] = NCI Yeast Anticancer Drug Screen. Data for the sgs1 strain (AID 173);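 also: 0% = growth of vehicle-only control cultures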; settings: S. cerevisiae sgs1 mutant, stronger effect = higher value
Method in brief: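 Growth of a yeast strain bearing a defined genetic alteration is measured after compound treatment. Inhibition is expressed relative to vehicle-only controls.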

[10] = NCI Yeast Anticancer Drug Screen. Data for the mlh1 rad18 strain (AID 175); settings: S. cerevisiae mlh1 rad18 strain growth inhibition, stronger effect = higher value
Method in brief: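 Read-out is yeast growth inhibition, calculated against vehicle-only controls. The compound was applied to a strain engineered with DNA damage repair alterations.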

[11] = NCI Yeast Anticancer Drug Screen. Data for the rad18 strain (AID 177); settings: S. cerevisiae rad18 mutant growth inhibition, stronger effect = higher value
Method in brief: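 Growth of the mutant yeast strain after compound exposure, normalised to vehicle-only cultures.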

[12] = NCI Yeast Anticancer Drug Screen. Data for the rad52 strain (AID 147);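 also: 0% = growth of vehicle-treated control cultures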; settings: S. cerevisiae rad52 mutant growth inhibition, stronger effect = higher value
Method in brief: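 Compounds are applied to a genetically defined yeast strain lacking normal DNA damage repair, and inhibition of growth is expressed relative to cultures given vehicle only.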

[13] = NCI Yeast Anticancer Drug Screen. Data for the wt1 strain (AID 149);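 also: 0% = growth of vehicle-treated wt1 cultures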; settings: S. cerevisiae wt1 strain (SPY 50644) growth inhibition, stronger effect = higher value
Method in brief: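 Compounds are added to wt1 yeast cultures. Growth is then measured. Inhibition is expressed relative to vehicle-treated controls.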

[14] = NCI Yeast Anticancer Drug Screen. Data for the rad50EPP+ strain (AID 151);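 also: 0% = growth of vehicle-treated control cultures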; settings: S. cerevisiae rad50 mutant strain, stronger effect = higher value
Method in brief: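 Compounds were applied to the rad50EPP+ yeast strain, which bears a defined DNA repair alteration, and growth inhibition was determined relative to vehicle-treated cultures.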

[15] = NCI Yeast Anticancer Drug Screen. Data for the rad50 strain (AID 155);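 also: 0% = growth of vehicle-only cultures of the same strain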; settings: S. cerevisiae rad50 strain growth inhibition, stronger effect = higher value
Method in brief: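 Inhibition values express reduced yeast growth in compound-treated cultures relative to vehicle-treated controls.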

[16] = at 5.0 µM (retest, dose inferred, filed as 0.5)
[17] = at 50.0 µM (retest, dose inferred, filed as 5.0)

Measured: growth inhibition

CN(C)c1ccc(N=Nc2ccccn2)cc1
inactive: [2]; at 1.2 µM 12% | [2]; at 3.7 µM 1% | [2]; at 11.0 µM 62% | [3]; [16] -1% | [4]; at 1.2 µM 1% | [4]; at 3.7 µM -17% | [4]; at 11.0 µM 17% | [5]; [16] 41% | [6]; at 1.2 µM -3% | [6]; at 3.7 µM 15% | [6]; [16] 40% | [6]; at 11.0 µM 61% | [7]; at 1.2 µM -27% | [7]; at 3.7 µM -12% | [7]; at 11.0 µM 3% | [8]; at 1.2 µM 33% | [8]; at 3.7 µM 10% | [8]; at 11.0 µM 60% | [9]; at 1.2 µM -6% | [9]; at 3.7 µM 5% | [9]; at 11.0 µM 25% | [11]; at 1.2 µM -16% | [11]; at 3.7 µM -10% | [11]; at 11.0 µM -1%
active: [1]; at 100.0 µM 96% | [2]; at 33.0 µM 95% | [2]; at 100.0 µM 97% | [3]; [17] 98% | [3]; at 50.0 µM 85.6% | [4]; at 33.0 µM 77% | [4]; at 100.0 µM 88% | [5]; [17] 97% | [5]; at 50.0 µM 75.2% | [6]; at 33.0 µM 95% | [6]; [17] 97% | [6]; at 50.0 µM 87.1% | [6]; at 100.0 µM 96% | [7]; at 33.0 µM 86% | [7]; at 100.0 µM 94% | [8]; at 33.0 µM 93% | [8]; at 100.0 µM 96% | [9]; at 33.0 µM 88% | [9]; at 100.0 µM 94% | [10]; [16] 100% | [10]; [17] 100% | [10]; at 50.0 µM 83.2% | [11]; at 33.0 µM 83% | [11]; at 100.0 µM 91%

N#Cc1sc2c(c1OC(=O)c1ccco1)c(=O)n(-c1ccccc1)c(=S)n2-c1ccccc1
active: [15]; [17] 94% | [15]; at 50.0 µM 94.6% | [1]; [17] 82% | [1]; at 50.0 µM 95% | [3]; [17] 95% | [3]; at 50.0 µM 95.7% | [5]; [17] 91% | [5]; at 50.0 µM 94% | [6]; [17] 91% | [6]; at 50.0 µM 95.4% | [10]; [17] 94% | [10]; at 50.0 µM 95.2%
inactive: [12]; at 1.2 µM 0% | [12]; at 3.7 µM 1% | [12]; at 11.0 µM -1% | [12]; at 33.0 µM 0% | [12]; at 100.0 µM 0% | [13]; at 1.2 µM -3% | [13]; at 3.7 µM -4% | [13]; at 11.0 µM -1% | [13]; at 33.0 µM -1% | [13]; at 100.0 µM 0% | [14]; at 1.2 µM 9% | [14]; at 3.7 µM 6% | [14]; at 11.0 µM 11% | [14]; at 33.0 µM 8% | [14]; at 100.0 µM 5% | [15]; at 1.2 µM 0% | [15]; at 3.7 µM 2% | [15]; [16] 3% | [15]; at 11.0 µM 1% | [15]; at 33.0 µM 0% | [15]; at 100.0 µM -1% | [1]; at 1.2 µM -1% | [1]; at 3.7 µM -1% | [1]; [16] 7% | [1]; at 11.0 µM -2% | [1]; at 33.0 µM -6% | [1]; at 100.0 µM 0% | [2]; at 1.2 µM 1% | [2]; at 3.7 µM 1% | [2]; at 11.0 µM 3% | [2]; at 33.0 µM 2% | [2]; at 100.0 µM -2% | [3]; [16] 0% | [4]; at 1.2 µM -2% | [4]; at 3.7 µM -1% | [4]; at 11.0 µM 4% | [4]; at 33.0 µM -1% | [4]; at 100.0 µM -6% | [5]; [16] 23% | [6]; at 1.2 µM 0% | [6]; at 3.7 µM -4% | [6]; [16] 13% | [6]; at 11.0 µM -3% | [6]; at 33.0 µM 0% | [6]; at 100.0 µM -6% | [7]; at 1.2 µM -1% | [7]; at 3.7 µM -1% | [7]; at 11.0 µM -2% | [7]; at 33.0 µM -9% | [7]; at 100.0 µM 3% | [8]; at 1.2 µM -4% | [8]; at 3.7 µM -2% | [8]; at 11.0 µM -2% | [8]; at 33.0 µM -5% | [8]; at 100.0 µM -3% | [9]; at 1.2 µM 0% | [9]; at 3.7 µM 1% | [9]; at 11.0 µM 0% | [9]; at 33.0 µM 1% | [9]; at 100.0 µM 0% | [10]; [16] 59% | [11]; at 1.2 µM 0% | [11]; at 3.7 µM 1% | [11]; at 11.0 µM -17% | [11]; at 33.0 µM 2% | [11]; at 100.0 µM -1%
